Consider 62 compounds from PubChem BioAssay AID463190 (Sanford-Burnham Center for Chemical Genomics, 2010).

Each structure is given as a SMILES string. Screen size: about 330,000 compounds; about 7,300 (2.2%) were called active.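 How the source made its calls: active means inhibition of at least 40%; inactive means the rest.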 The full list was thinned out, with actives kept by preference.

The assay in a line: growth inhibition of tim10-1 ts yeast – luminescence, uHTS, primary screen (AID 463190).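 Further: mutant grown at 25 °C; 0% = DMSO wells with yeast and 100% = wells holding no yeast.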 The following applies: S. cerevisiae tim10-1 ts strain growth, BacTiter-Glo, 24 h; at 20 µM; hits give high values.
The inhibition is the drop in the measured response relative to a control, in per cent. Take `O=S(=O)(NC1CCCCC1N1CCN(c2ccccc2F)CC1)c1ccccc1` (configuration not stated): the inhibition is 21.7% (inactive).

`Cc1ccc(SC(C)C(=O)NCc2ccc(F)cc2)cc1` (configuration not stated): the inhibition is 9.06% (inactive).

Consider `COc1ccc(-c2nc3ccccc3c(=O)n2CCc2ccc(O)cc2)cc1`, for which the inhibition was 25.8% (inactive).

As to `CCOc1cccc(-c2nn3c(-c4ccccn4)nnc3s2)c1`, the inhibition is 42% (active).

On to `Cc1ccnc2nc(C(=O)OCC(=O)N(CC(C)C)CC(C)C)nn12`, for which the inhibition was 13.2% (inactive).

Consider `CCN(CC(=O)Nc1ccccc1C(=O)NC1CC1)Cc1cccs1`, for which the inhibition was 17.5% (inactive).

For `COc1ccc2nc(/N=C(\N)NC(=O)Nc3ccccc3)nc(C)c2c1`, the inhibition was 50% (active).

As for `O=C(CN1C(=O)c2ccccc2S1(=O)=O)NC1CCCCC1`, the inhibition is 7.88% (inactive).

Turning to `O=C(NC1CCCCC1)c1ccc(-c2ccc(Cl)cc2)o1`, the inhibition is 46.1% (active).

For `COc1ccc(NC(=O)CCCN2C(=O)C(c3ccccc3)Oc3cccnc32)cc1` (configuration not stated), the inhibition was 37% (inactive).

For `Cc1ccc([N+](=O)[O-])cc1S(=O)(=O)N1CCCN(C)CC1`, the inhibition is -9.68% (inactive).

As to `CCOC(=O)C1=C(C)c2ccccc2OC1C(=O)OCC` (configuration not stated), the inhibition was 9.8% (inactive).

In the case of `Cc1nc(N2CCCCC2)sc1C=O`, the inhibition was -8.24% (inactive).

Turning to `CCOc1ccc(CN2CCN(Cc3ccc(C)o3)CC2CCO)cc1` (configuration not stated), the inhibition is 5.81% (inactive).

With `CCCCCCC(=O)Nc1nc(C)c(-c2csc(Nc3cc(Cl)ccc3OC)n2)s1`, the inhibition was 3.74% (inactive).

Turning to `CCCCCCOc1ccc(OC(=O)c2cccnc2)cc1`, the inhibition is 7.23% (inactive).

For `O=C(NN1CCOCC1)c1cccc(F)c1`, the inhibition was -9.56% (inactive).

`COc1ccc(CCNC(=O)c2ccc(CS(=O)(=O)c3ccc(Br)cc3)o2)cc1OC`: the inhibition was 24.5% (inactive).

As for `COc1ccccc1N1CC(C(=O)Nc2ccc(S(=O)(=O)N3CCOCC3)cc2)CC1=O` (configuration not stated), the inhibition was 4.85% (inactive).

For the compound `Cc1ccccc1CN1CCC(C(=O)Nc2ccc(Oc3cccnc3)cc2)CC1`, the inhibition was 8.05% (inactive).

Turning to `COc1nc(NCc2ccc(Cl)cc2)nc(OC)n1`, the inhibition is 6.89% (inactive).

As for `Oc1c(CN2CCCC2)cc(COCc2ccccc2)c2cccnc12`, the inhibition was 14.6% (inactive).

Take `CCCc1[nH]nc2c1C(c1ccc(OC(=O)c3ccco3)cc1)C(C#N)=C(N)O2` (configuration not stated): the inhibition was 8.03% (inactive).

With `O=c1c2cc(-c3ccccc3)sc2nc2n1N=C(c1cccs1)CS2`, the inhibition was 20.5% (inactive).

`NC(=O)CC[C@@H]1NC(=O)[C@H](CO)NC(=O)c2cc([N+](=O)[O-])cc(I)c2NCC[C@@H](C(N)=O)NC1=O`: the inhibition was -26.8% (inactive).

With `Nc1cc(C(F)(F)F)ccc1N1CCOCC1`, the inhibition is 11.6% (inactive).

`CN(C(=O)CCN1C(=O)/C(=C/c2ccccc2F)SC1=S)C1CCS(=O)(=O)C1` (configuration not stated): the inhibition is 6.93% (inactive).

Turning to `Cc1nc(SC(C)C)[nH]c(=O)c1Cc1ccccc1`, the inhibition was 18.7% (inactive).

With `CCN1CCN(c2nc(Nc3cccc(F)c3)nc(N)c2[N+](=O)[O-])CC1`, the inhibition is 9.58% (inactive).

On to `CNC(=O)c1csc(Cc2c(Cl)sc3ccc(Cl)cc23)n1`, for which the inhibition was 41.4% (active).

With `S=C(NCC1COc2ccccc2O1)Nc1ccc(Br)cc1` (configuration not stated), the inhibition was 7.9% (inactive).

Take `COc1cc(N2C(=O)CC3(CCCC3)CC2=O)cc(OC)c1OC`: the inhibition was 11.2% (inactive).

With `COc1cc(/C=N/n2c(C)n[nH]c2=S)ccc1OCc1ccccc1`, the inhibition is 34.8% (inactive).

As to `Oc1[nH]c2ccc(Br)cc2c1N=Nc1nn[nH]n1`, the inhibition is 16.7% (inactive).

On to `O=S(=O)(c1cccs1)N1CCN(CCOc2ccccc2)CC1`, for which the inhibition was 8.64% (inactive).

With `CC(C)Oc1ccc(C(CC(=O)N2CCOCC2)C(C)C)cc1` (configuration not stated), the inhibition was 1.61% (inactive).

In the case of `Cn1nc(C(C)(C)C)c([N+](=O)[O-])c1C(N)=O`, the inhibition was -18.4% (inactive).

`CCO[C@H]1OC(C(=O)N2CCN(Cc3ccccc3)CC2)=C[C@@H](c2cn(C(C)=O)c3ccccc23)[C@@H]1CCCO`: the inhibition was 15% (inactive).

With `Clc1ccc(Cl)c(Oc2ccc(Oc3nc(Cl)ccc3Cl)cc2)n1`, the inhibition is 9.8% (inactive).

On to `CCOC(=O)C1=C(C)N=c2s/c(=C\C(=O)OC)c(=O)n2C1c1ccc(OC)cc1` (configuration not stated), for which the inhibition was 42.2% (active).

As to `CC(C)(C)c1ccc(CN2C(=O)c3ccccc3S2(=O)=O)cc1`, the inhibition was 15% (inactive).

For the compound `CNC(C)C#Cc1ccc2sc3cc(OC)c(OC)cc3c(=O)c2c1` (configuration not stated), the inhibition is 43.4% (active).

Consider `Cc1ccc(C(=O)N/N=C\c2cc(Br)c(Br)o2)cn1`, for which the inhibition was 3.87% (inactive).

Regarding `CCCCNC(=O)Cn1nc(C)c(S(=O)(=O)N2CCOCC2)c1C`, the inhibition was -10.1% (inactive).

In the case of `CC1CCN(CCCNC(=O)CN2C(=O)CSc3ccc(S(=O)(=O)N4CCCCC4)cc32)CC1`, the inhibition was 25.2% (inactive).

As to `COC(=O)c1c(C(=O)OC)c2n(c1C)CCS2`, the inhibition was -20.7% (inactive).

Consider `COc1ccc(C(=O)NC(=S)Nc2ccccc2N2CCN(S(C)(=O)=O)CC2)cc1OC`, for which the inhibition was 25% (inactive).

Take `O=C(Nc1cccc(Cl)c1)c1cncn1-c1ccc(F)cc1`: the inhibition is 41.7% (active).

Turning to `CC(=NCc1ccco1)C1=C(O)c2ccccc2C1=O`, the inhibition is 34.3% (inactive).

With `O=C(COc1cccc(F)c1)Oc1ccc(C(=O)c2ccccc2)cc1`, the inhibition is -0.003% (inactive).

Turning to `CC(C)c1ccc(S(=O)(=O)N2CCN(C(C)C(=O)NC3CCCC3)CC2)cc1` (configuration not stated), the inhibition was 13.4% (inactive).

Take `S=c1[nH]c2ccccc2c2ccccc12`: the inhibition is 40.1% (active).

For the compound `CCc1ccccc1NC1c2ccccc2C(=O)N1c1cccnc1` (configuration not stated), the inhibition is 36.7% (inactive).

Regarding `Nc1ccccc1/C=N\N=C/c1ccccc1N`, the inhibition was 7.02% (inactive).

As to `CSC1=N/C(=C\C=C\c2cccs2)C(=O)S1`, the inhibition is 47.1% (active).

With `O=C(COC(=O)CCCSc1nc2ccccc2[nH]1)Nc1ccc(Oc2ccccc2)cc1`, the inhibition was 14.2% (inactive).

Consider `COc1ccc(/C=C2/SC(=O)N(CCCCCC(=O)Nc3ccccc3C(=O)O)C2=S)cc1`, for which the inhibition was 40% (active).

For the compound `Cc1ccc(C(=O)COC(=O)CCN2C(=O)C3C4CC(C(Br)C4Br)C3C2=O)cc1` (configuration not stated), the inhibition is 7.92% (inactive).

As to `Cc1nn(Cc2ccc(F)cc2)c(C)c1NC(=O)c1cccnc1Cl`, the inhibition is -0.56% (inactive).

On to `Cc1ccc(C(=O)NC23CC4CC(CC(C4)C2)C3)c(Cl)c1`, for which the inhibition is -11.9% (inactive).

Consider `CCC(=O)Nc1nc(C)c(C(=O)Nc2cccc(Cl)c2)s1`, for which the inhibition is 2.36% (inactive).

As for `Cc1[nH][nH]c(=O)c1C(c1ccc(-c2ccc(Cl)cc2)o1)c1c(C)[nH][nH]c1=O`, the inhibition is 67.1% (active).
